# Reference: the supplement of paper PMC10849652
# The full data set covers some 8,800 targets. This sample favours those with a hit. About 0.5% of all pairs of compound and target were hits. A number with no mark means an inactive call.
# How the values were obtained:
# Experiment in all cases: log2 fold change, soluble protein after heating vs DMSO (PISA); higher = thermal stabilisation; K562 lysate, 10 uM; active = over 0.2 and 3.5 SD of the protein, either way, in both replicates (recomputed)
# lapatinib = compound: CS(=O)(=O)CCNCc1ccc(-c2ccc3ncnc(Nc4ccc(OCc5cccc(F)c5)c(Cl)c4)c3c2)o1 [lapatinib]
# In short: (§1)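 Dounce homogenisation of K562 pellets in PBS pH 7.4 with 1 mM MgCl2 produced a crude extract, used at 1 mg/mL protein. Exposure to 10 μM compound lasted 30 min, and aliquots were then heated for 3 min across 48°C-58°C, pooled and brought to 0.5% NP-40 at 4°C. The supernatant after 21,000xg for 90 min was quantified by TMTpro 16plex LC-MS/MS with channel sums equalised. Duplicate values are given as log-two fold change in thermal stability relative to solvent controls.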
# pictilisib = compound: CS(=O)(=O)N1CCN(Cc2cc3nc(-c4cccc5[nH]ncc45)nc(N4CCOCC4)c3s2)CC1 [pictilisib]
# In short: as §1
# [1] = compound: C[C@H](C1=CC=C(C=C1)C(=O)NC2=C3C=CNC3=NC=C2)N
# In short: as §1
# duvelisib = compound: C[C@H](Nc1ncnc2nc[nH]c12)c1cc2cccc(Cl)c2c(=O)n1-c1ccccc1 [duvelisib]
# In short: as §1
# gandotinib = compound: Cc1cc(Nc2cc(CN3CCOCC3)c3nc(C)c(Cc4ccc(Cl)cc4F)n3n2)n[nH]1 [gandotinib]
# In short: as §1
# tozasertib = compound: Cc1cc(Nc2cc(N3CCN(C)CC3)nc(Sc3ccc(NC(=O)C4CC4)cc3)n2)n[nH]1 [tozasertib]
# In short: as §1
# doramapimod = compound: Cc1ccc(-n2nc(C(C)(C)C)cc2NC(=O)Nc2ccc(OCCN3CCOCC3)c3ccccc23)cc1 [doramapimod]
# In short: as §1
# bafetinib = compound: Cc1ccc(NC(=O)c2ccc(CN3CC[C@H](N(C)C)C3)c(C(F)(F)F)c2)cc1Nc1nccc(-c2cncnc2)n1 [bafetinib]
# In short: as §1
# [2] = compound: Cc1cccc(CC(=O)N2CCc3c2ccc(-c2cn(C)c4ncnc(N)c24)c3F)n1
# In short: as §1
# nilotinib = compound: Cc1cn(-c2cc(NC(=O)c3ccc(C)c(Nc4nccc(-c5cccnc5)n4)c3)cc(C(F)(F)F)c2)cn1 [nilotinib]
# In short: as §1
# [3] = compound: Cc1nc(Nc2n[nH]c3c2CN(C(=O)N[C@H](CN(C)C)c2ccccc2)C3(C)C)c2sccc2n1
# In short: as §1
# dasatinib = compound: Cc1nc(Nc2ncc(C(=O)Nc3c(C)cccc3Cl)s2)cc(N2CCN(CCO)CC2)n1 [dasatinib]
# In short: as §1
# [4] = compound: Cc1ncc(-c2ccnc(Nc3ccc(S(C)(=O)=O)cc3)n2)n1C(C)C
# In short: as §1
# [5] = compound: Cn1cc(-c2ccc3c(c2)CCN3C(=O)Cc2cccc(C(F)(F)F)c2)c2c(N)ncnc21
# In short: as §1
# quisinostat = compound: Cn1cc(CNCC2CCN(c3ncc(C(=O)NO)cn3)CC2)c2ccccc21 [quisinostat]
# In short: as §1
# tipifarnib = compound: Cn1cncc1[C@@](N)(c1ccc(Cl)cc1)c1ccc2c(c1)c(-c1cccc(Cl)c1)cc(=O)n2C [tipifarnib]
# In short: as §1
# [6] = compound: NC(=O)Nc1cc(-c2cccc(F)c2)sc1C(=O)N[C@H]1CCCNC1
# In short: as §1
# [7] = compound: NC1(c2ccc(-c3nc4ccn5c(=O)[nH]nc5c4cc3-c3ccccc3)cc2)CCC1
# In short: as §1
# crizotinib = compound: C[C@@H](Oc1cc(-c2cnn(C3CCNCC3)c2)cnc1N)c1c(Cl)ccc(F)c1Cl [crizotinib]
# In short: as §1
# [8] = compound: NC(=O)c1cnc(N[C@@H]2CCCC[C@@H]2N)nc1Nc1cccc(-n2nccn2)c1
# In short: as §1
# Sequence of UniProt Q07617 (Q07617 whole entry, looked up): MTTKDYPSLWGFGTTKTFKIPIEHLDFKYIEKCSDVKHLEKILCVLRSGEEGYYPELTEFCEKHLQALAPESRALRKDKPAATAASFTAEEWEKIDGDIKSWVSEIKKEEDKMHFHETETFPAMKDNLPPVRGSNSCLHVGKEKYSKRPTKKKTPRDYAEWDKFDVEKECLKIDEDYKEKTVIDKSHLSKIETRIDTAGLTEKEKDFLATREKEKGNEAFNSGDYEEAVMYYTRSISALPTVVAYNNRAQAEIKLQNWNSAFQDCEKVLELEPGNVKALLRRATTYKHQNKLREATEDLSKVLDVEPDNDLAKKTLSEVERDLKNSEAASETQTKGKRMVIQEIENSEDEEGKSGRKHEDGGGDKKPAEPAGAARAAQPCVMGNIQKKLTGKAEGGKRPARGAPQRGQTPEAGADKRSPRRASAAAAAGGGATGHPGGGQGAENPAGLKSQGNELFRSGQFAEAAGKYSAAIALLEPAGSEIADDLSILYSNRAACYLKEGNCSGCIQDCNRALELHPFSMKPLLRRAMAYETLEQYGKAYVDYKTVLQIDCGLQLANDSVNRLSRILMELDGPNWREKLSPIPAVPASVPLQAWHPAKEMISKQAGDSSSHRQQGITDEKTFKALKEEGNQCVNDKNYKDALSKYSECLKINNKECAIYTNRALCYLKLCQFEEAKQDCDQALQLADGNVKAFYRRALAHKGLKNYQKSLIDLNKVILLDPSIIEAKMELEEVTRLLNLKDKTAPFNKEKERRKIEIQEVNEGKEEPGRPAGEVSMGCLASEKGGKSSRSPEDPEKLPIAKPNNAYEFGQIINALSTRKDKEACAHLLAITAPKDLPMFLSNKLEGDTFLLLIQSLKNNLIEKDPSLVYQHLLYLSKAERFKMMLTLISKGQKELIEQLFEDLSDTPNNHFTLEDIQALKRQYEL
# Sequence of UniProt Q5T011 (Q5T011 whole entry, looked up): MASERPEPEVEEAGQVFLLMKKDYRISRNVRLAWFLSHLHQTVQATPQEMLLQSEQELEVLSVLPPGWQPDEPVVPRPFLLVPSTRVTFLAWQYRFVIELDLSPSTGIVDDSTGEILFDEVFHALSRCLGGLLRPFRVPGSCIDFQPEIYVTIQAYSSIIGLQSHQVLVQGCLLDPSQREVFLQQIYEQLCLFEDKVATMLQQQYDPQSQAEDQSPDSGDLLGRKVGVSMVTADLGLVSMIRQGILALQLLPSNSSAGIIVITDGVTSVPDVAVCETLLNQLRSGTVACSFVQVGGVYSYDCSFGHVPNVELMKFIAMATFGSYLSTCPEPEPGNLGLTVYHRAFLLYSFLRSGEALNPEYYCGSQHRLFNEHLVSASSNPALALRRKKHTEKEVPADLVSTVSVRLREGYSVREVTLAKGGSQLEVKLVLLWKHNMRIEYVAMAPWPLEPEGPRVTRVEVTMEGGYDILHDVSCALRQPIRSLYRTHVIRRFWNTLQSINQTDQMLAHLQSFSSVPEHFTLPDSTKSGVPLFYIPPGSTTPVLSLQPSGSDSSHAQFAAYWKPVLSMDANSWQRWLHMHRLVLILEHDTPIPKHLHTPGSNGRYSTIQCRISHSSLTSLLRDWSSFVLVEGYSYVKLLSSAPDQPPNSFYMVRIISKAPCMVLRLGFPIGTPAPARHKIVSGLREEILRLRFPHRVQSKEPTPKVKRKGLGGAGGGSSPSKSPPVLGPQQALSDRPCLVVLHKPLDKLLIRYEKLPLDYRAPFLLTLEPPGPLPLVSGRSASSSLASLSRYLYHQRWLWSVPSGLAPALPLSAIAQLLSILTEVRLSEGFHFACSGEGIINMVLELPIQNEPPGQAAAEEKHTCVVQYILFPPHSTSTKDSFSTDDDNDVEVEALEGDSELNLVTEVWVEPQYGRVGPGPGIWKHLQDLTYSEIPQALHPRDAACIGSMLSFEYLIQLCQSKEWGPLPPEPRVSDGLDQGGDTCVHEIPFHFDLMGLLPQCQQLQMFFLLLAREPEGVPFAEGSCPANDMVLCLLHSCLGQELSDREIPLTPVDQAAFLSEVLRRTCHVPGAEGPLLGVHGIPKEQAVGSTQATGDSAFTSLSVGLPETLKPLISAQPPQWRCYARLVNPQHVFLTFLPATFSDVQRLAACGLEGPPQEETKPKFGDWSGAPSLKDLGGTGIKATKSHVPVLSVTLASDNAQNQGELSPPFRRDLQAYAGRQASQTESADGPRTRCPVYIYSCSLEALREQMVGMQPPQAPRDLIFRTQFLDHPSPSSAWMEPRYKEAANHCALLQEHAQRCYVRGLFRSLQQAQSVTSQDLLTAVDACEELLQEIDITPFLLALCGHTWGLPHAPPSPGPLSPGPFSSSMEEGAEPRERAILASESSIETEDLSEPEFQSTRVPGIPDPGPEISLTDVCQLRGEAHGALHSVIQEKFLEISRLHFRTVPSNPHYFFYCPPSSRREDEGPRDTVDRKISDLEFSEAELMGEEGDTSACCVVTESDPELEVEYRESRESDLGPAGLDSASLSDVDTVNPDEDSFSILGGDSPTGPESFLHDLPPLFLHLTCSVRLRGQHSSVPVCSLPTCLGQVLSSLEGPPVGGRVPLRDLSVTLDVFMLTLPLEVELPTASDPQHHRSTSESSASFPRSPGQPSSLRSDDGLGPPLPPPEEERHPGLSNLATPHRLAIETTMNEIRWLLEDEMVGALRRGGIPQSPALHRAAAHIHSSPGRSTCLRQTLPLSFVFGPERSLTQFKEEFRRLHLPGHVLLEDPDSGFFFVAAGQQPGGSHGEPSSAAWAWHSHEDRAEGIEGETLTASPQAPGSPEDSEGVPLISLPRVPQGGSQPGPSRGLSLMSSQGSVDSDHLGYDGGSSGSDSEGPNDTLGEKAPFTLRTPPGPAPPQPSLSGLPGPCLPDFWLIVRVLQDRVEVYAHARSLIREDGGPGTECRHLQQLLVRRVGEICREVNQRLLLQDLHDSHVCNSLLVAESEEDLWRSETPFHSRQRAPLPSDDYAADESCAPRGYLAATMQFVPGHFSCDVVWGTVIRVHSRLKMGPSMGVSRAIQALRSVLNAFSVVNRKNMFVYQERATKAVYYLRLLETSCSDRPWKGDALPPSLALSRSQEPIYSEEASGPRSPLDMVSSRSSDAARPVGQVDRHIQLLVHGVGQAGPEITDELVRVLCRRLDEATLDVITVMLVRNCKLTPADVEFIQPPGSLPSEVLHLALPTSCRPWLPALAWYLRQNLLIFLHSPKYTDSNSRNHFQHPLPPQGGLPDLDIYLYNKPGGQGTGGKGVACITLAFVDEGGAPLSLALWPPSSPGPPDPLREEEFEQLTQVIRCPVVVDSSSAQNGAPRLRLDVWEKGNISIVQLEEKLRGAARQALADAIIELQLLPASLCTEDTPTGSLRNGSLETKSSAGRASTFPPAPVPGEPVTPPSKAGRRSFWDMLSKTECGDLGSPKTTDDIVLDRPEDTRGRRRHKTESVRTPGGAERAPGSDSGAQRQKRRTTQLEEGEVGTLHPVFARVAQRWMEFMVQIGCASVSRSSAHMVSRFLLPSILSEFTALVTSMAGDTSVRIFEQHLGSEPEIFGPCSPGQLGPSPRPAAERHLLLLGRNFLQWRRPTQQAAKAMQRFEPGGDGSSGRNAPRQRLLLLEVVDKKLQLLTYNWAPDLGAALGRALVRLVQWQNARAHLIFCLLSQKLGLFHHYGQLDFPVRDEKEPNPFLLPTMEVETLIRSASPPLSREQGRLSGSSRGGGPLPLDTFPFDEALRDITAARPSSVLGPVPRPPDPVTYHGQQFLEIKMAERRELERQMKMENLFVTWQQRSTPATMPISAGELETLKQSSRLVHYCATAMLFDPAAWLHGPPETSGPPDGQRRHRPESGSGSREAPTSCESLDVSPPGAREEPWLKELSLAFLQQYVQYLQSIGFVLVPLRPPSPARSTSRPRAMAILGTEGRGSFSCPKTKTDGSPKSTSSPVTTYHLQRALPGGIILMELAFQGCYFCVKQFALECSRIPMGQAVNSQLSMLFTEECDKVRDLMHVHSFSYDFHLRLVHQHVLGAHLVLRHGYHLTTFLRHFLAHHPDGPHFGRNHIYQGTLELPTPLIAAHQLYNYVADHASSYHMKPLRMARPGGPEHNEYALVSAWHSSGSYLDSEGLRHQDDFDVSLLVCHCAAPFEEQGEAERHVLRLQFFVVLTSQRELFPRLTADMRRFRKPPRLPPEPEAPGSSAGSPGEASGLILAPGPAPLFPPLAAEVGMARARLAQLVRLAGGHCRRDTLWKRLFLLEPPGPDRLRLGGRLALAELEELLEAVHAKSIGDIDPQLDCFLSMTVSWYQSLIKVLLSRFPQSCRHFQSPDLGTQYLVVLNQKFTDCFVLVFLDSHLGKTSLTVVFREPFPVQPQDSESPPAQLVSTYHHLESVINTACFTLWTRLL
# Sequence of UniProt Q9P289 (Q9P289 whole entry, looked up): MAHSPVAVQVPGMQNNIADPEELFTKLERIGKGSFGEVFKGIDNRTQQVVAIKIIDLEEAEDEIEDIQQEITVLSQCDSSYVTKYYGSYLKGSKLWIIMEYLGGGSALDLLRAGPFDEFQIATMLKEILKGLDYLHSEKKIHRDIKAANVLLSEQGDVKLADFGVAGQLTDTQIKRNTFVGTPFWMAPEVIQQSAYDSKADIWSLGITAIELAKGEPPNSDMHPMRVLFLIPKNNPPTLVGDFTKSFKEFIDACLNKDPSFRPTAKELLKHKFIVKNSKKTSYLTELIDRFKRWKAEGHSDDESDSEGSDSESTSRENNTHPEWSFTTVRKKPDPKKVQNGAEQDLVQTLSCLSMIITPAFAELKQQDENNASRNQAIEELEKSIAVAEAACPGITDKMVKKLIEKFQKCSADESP
# Sequence of UniProt Q15544 (Q15544 whole entry, looked up): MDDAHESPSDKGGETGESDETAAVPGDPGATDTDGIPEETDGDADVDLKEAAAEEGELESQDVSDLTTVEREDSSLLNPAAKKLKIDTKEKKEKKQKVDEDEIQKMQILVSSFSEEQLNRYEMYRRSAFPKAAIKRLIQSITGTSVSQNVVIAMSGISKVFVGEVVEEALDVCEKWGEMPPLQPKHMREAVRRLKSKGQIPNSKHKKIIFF
Target,log2 fold change (lapatinib),log2 fold change (pictilisib),log2 fold change [1],log2 fold change (duvelisib),log2 fold change (gandotinib),log2 fold change (tozasertib),log2 fold change (doramapimod),log2 fold change (bafetinib),log2 fold change [2],log2 fold change (nilotinib),log2 fold change [3],log2 fold change (dasatinib),log2 fold change [4],log2 fold change [5],log2 fold change (quisinostat),log2 fold change (tipifarnib),log2 fold change [6],log2 fold change [7],log2 fold change (crizotinib),log2 fold change [8]
SYK (UniProt P43405),-0.086,0.017,-0.479 (active),0.004,0.272,0.002,0.021,-0.236,0.261,0.02,-0.031,-0.067,0,0.01,-0.077,-0.002,-0.095,-0.064,,
TAF11 (UniProt Q15544),0.003,,-0.036,-0.06,0.026,0.102,0.023,,0,0.05,-0.049,-0.142,-0.034,-0.051,-0.085,0.057,0.046,,-0.085,-0.03
SLC12A6 isoform 2 (UniProt Q9UHW9),-0.019,,,-0.023,,0.068,0.054,,,,,-0.072,,0.206,-0.011,,-0.055,0.039,-0.051,-0.043
SPAG1 (UniProt Q07617),-0.058,0.17,,,,,-0.025,-0.265,,,,,,,-0.037,,0.007,,0,0.164
STK38L (UniProt Q9Y2H1),,,,-0.007,,-0.009,-0.025,,,-0.08,0.68 (active),-0.002,-0.009,0.102,-0.122,0.04,0.552 (active),-0.046,-0.059,
SZT2 (UniProt Q5T011),0.275,0.189,-0.108,-0.081,-0.17,-0.097,,-0.214,0.22,-0.03,0.434,0.04,0.02,-0.122,,-0.019,,-0.046,,-0.009
SLC25A36 (UniProt Q96CQ1),-0.019,,0.029,-0.122,0.024,-0.09,-0.011,,-0.006,0.081,-0.007,0.012,0.04,0.085,0.045,-0.119,-0.08,-0.031,0.022,0.003
STK26 isoform 3 (UniProt Q9P289),,,,0.008,,-0.001,-0.416,,,,,0.181,,-0.028,0.093,,0.203,,0.095,
STK17B (UniProt O94768),,,,0,,,-0.117,,,-0.006,-0.022,-0.063,-0.197,0.065,-0.255,-0.08,0.634,-0.021,-0.255,
SIN3B (UniProt O75182),,,-0.318,,0.116,-0.095,0.584,,-0.611,1.42 (active),-0.15,,0.839,,-0.079,0.086,0.077,,-0.057,
SLC39A13 (UniProt Q96H72),,,,,,,,,,,,,,,,,,-0.018,,
SHC1 (UniProt P29353),,,0.029,,-0.033,,,,0.009,,,,,,,,,,,
TARDBP (UniProt K7EN94),,,,,,0.257,,,,,,,,,,,,,,
STAU1 isoform 3 (UniProt O95793),,0.048,-0.298,,0.112,,0.269,-0.086,0.078,-0.051,-0.024,,-0.023,,-0.11,0.032,0.088,-0.047,0.049,
